tim23-1 inh: tim23-1 yeast growth inhibition; S. cerevisiae tim23-1 growth, BacTiter-Glo luminescence, 24 h; inhibition, % at 20 µM; 330,000 tested, 1.3% active;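 active = growth inhibition of the mutant yeast at or above 50%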;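 also: temperature-sensitive mutant grown at 25 °C; plate controls were DMSO-treated mutant yeast for no effect and medium wells lacking yeast for full effect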
tim10-1 inh: tim10-1 yeast growth inhibition; S. cerevisiae tim10-1 ts strain growth, BacTiter-Glo, 24 h; inhibition, % at 20 µM; 330,000 tested, 2.2% active; AID 463190;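 active = inhibition of at least 40%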;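 also: mutant grown at 25 °C; 0% = DMSO wells with yeast and 100% = wells holding no yeast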
PfHsp90 set2: inhibits growth of yeast expressing Plasmodium falciparum Hsp90; AID 504621; inhibition, % at 9.4 µM; 310,000 tested, 0.32% active; S. cerevisiae expressing PfHsp90, BacTiter-Glo ATP, 48 h; yeast lacking PDR1 and PDR3 efflux regulators;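 active = every replicate shows inhibition above about 80%, whatever the replicate mean, limit read from the data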;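 also: 0% = DMSO neutral controls and 100% = 20 µM radicicol positive controls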
NALP3 yeast inh: NALP3 inhibition in yeast. Yeast reconstituted NLRP3/ASC/caspase-1, beta-gal luminescence, 24 h. inhibition, % at 10 µM. AID 2825. 330,000 tested, 0.39% active;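 active = inhibition of 50% or more; inactive = inhibition below 50%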;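 also: plate controls were induced DMSO wells for no effect and uninduced yeast grown without galactose for full effect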
TIM10 inh: TIM10 yeast growth inhibition | 330,000 tested, 1.4% active | inhibition, % at 10 µM | S. cerevisiae TIM10 strain growth, BacTiter-Glo luminescence, 24 h;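 active = inhibition of 40% or more at the single tested concentration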;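 also: wild-type TIM10 isogenic control strain grown at permissive 25 °C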
tim10-1 confirm: confirmation of tim10-1 mutant yeast growth inhibitors. 7,400 tested, 56% active. shares compounds with tim10-1 inh. S. cerevisiae tim10-1 ts strain growth, BacTiter-Glo, 24 h. inhibition, % at 20 µM. AID 463213;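 active = inhibition of yeast growth at or above a set limit in either of two repeat tests at 20 µM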;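 also: tim10-1 mutant grown at permissive 25 °C to find synthetic lethal compounds; 0% = DMSO yeast wells and 100% = medium wells without yeast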
* hit, by the source's call; . = no result given. In the library only some 3.7% were active in any assay of this set; here they are far more common.

SMILES	tim23-1 inh	tim10-1 inh	PfHsp90 set2	NALP3 yeast inh	TIM10 inh	tim10-1 confirm
COc1ccc(S(=O)(=O)NCC2CCC(C(=O)NCCCN3CCCC3=O)CC2)cc1 (stereo not given)	1	-7	-3	8	0	.
O=C(/C=C/C(Cl)(Cl)Cl)Nc1ccc(Cl)cc1	.	.	-3	.	.	.
CC(C)(C)C(=O)Nc1nnc(SCc2ccc(F)cc2)s1	36	50*	.	30	22	44*
O=C(Cn1c(=S)[nH]c2ncccc2c1=O)NCCc1ccccc1	2	2	.	5	-7	.
COCC(C)n1c(C)cc(C(=O)COC(=O)c2ccc3ncsc3c2)c1C (stereo not given)	0	34	-48	15	9	.
CCOc1ccc2nc(NCCCNS(=O)(=O)c3ccc(F)cc3)c(C#N)cc2c1	26	42*	6	2	6	28
COc1ccc(C(CCNCc2ccccc2)c2ccc(F)cc2)cc1 (stereo not given)	19	46*	-4	30	9	20
FC(F)Oc1ccc(/C=N/c2c(-c3ccc(OC(F)F)cc3)nc3n2CCS3)cc1	9	47*	0	7	6	24
O=C(CCS(=O)(=O)Cc1ccccc1)N1CCc2ccccc2C1	46	47*	16	17	28	40*
Cc1nc(NCc2ccccn2)c2c3c(sc2n1)CCCC3	39	41*	-51	17	16	41*
CCOc1ccc(-c2nc(CSCC(=O)NC3CCCc4ccccc43)c(C)o2)cc1 (stereo not given)	36	40*	.	8	35	25
CCCCCCCCOC(=O)c1c(CSC(=N)N)n(C)c2cc(Br)c(OC(C)=O)cc12	39	46*	.	-3	25	26
CCOC(=O)/C(=C/c1ccc(Cl)cc1)NC(=O)c1ccco1	29	40*	-4	-11	-7	18
O=C(O)/C=C/C(=O)c1ccc2c(c1)CCc1ccccc1-2	48	58*	96*	38	27	54*
CC(=O)c1ccc2c(c1)c(C#N)c1ccccc1[n+]2[O-]	48	68*	-46	35	18	51*
CCCCCCSC1=C(C#N)C(c2ccc(C)o2)CC(=O)N1 (stereo not given)	32	41*	4	20	24	7
CC(C)(C)C(=O)N1CCN(c2nc3ccccc3s2)CC1	25	47*	-1	23	2	-9
CCCC(=O)Nc1nnc(COC)s1	1	6	7	7	-14	.
COCCNC(=O)c1cc2c(s1)-c1ccc(Cl)cc1SC2	33	42*	2	23	10	41*
O=C1CN(S(=O)(=O)c2ccc(Cl)cc2)c2ccccc2N1	14	7	8	1	-8	.
O=C(NCc1cccnc1)/C(=C/c1ccc(-c2cccc(Cl)c2)o1)S(=O)(=O)c1ccccc1	48	44*	14	0	32	36*
COc1ccc(-c2nnc(SCC(=O)N3CCc4ccccc4C3)o2)cc1	43	43*	-12	29	36	27
COc1ccc(/C=C(/NC(=O)c2ccccc2)C(=O)N/N=C/c2sccc2C)cc1	12	5	9	-8	9	.
COc1ccc(N2CCN(C(=O)c3cccc(S(=O)(=O)N4CCCc5ccccc54)c3)CC2)cc1	15	2	5	19	2	.
Cc1cc(C)cc(OCCNC(=O)c2ccc(Br)cc2)c1	27	-27	-2	25	3	.
SMILES	tim23-1 inh	tim10-1 inh	PfHsp90 set2	NALP3 yeast inh	TIM10 inh	tim10-1 confirm
Cc1ccc(NS(=O)(=O)c2cc([N+](=O)[O-])ccc2N/N=C/c2sc(N3CCOCC3)nc2-c2ccccc2)c(C)c1	15	4	-67	10	-4	.
COC(=O)c1sc(NC(=O)c2ccc(Cn3cc(Cl)cn3)o2)c(C#N)c1C	20	44*	-17	5	13	30*
CCN(CCn1cccn1)Cc1c(C(=O)N2CCCCCCC2)nc2ccc(Cl)cn12	25	26	-8	12	33	.
CC(=O)N1CCOc2ccc(S(=O)(=O)N3CCN(c4cc(C)ccc4C)CC3)cc21	34	43*	8	9	15	34*
Cc1ccccc1-c1nnc(SCC(=O)NC2CCCC2)o1	4	2	5	21	-4	.
O=C(CSc1nnc(C2CC2)n1CC1CCCO1)Nc1cccc(Cl)c1 (stereo not given)	0	-12	-12	2	11	.
S=C(NCc1ccncc1)Nc1cccc(Cl)c1	8	18	8	-6	10	.
COc1ccc(C)cc1NC(=O)c1cc2ccccc2o1	-13	6	-6	18	3	.
N/C(=N\OC(=O)C(c1ccccc1)c1ccccc1)c1ccncc1	17	3	6	15	2	.
Cc1ccccc1C(=O)NC(=S)Nc1ccccc1C(=O)O	18	30	-8	10	7	.
O=C(Nc1cccnc1)OC1CCCCC1	26	43*	.	-4	10	26
COc1cc(NC(=O)Cn2cnc3c(OCc4ccccc4)ncnc32)cc(OC)c1OC	20	14	12	2	4	.
COCCNC(=O)C12CC3CC(CC(Cl)(C3)C1)C2	7	3	.	28	-13	.
CCOc1ccccc1N1C(=O)CC(Sc2n[nH]c(-c3ccccc3)n2)C1=O (stereo not given)	13	53*	19	22	32	53*
Cc1ccccc1C(=O)Nc1ccnn1C1CCN(Cc2ccccn2)CC1	-11	-15	-2	14	-9	.
O=C(Nc1c(Cl)ccc2nsnc12)c1ccc([N+](=O)[O-])o1	41	52*	-6	28	28	33*
CCCC(=O)NC(c1ccc(N(C)C)cc1)c1ccc2cccnc2c1O (stereo not given)	42	-26	1	14	-92	.
Cc1noc(C)c1CCC(=O)N1CCCC(CCC(=O)NCc2ccc(F)c(F)c2)C1 (stereo not given)	3	12	24	-11	-8	.
COc1cc2c(C(=O)N3CCN(C)CC3)c(C)n(-c3ccccc3)c2cc1Br	21	50*	-15	3	20	27
CC(C)OC(=O)c1cc2ccccc2[nH]1	16	6	.	32	-4	.
Cc1cc(C)c(Cn2cnc3ccccc32)c(C)c1	40	43*	-7	0	26	20
COc1ccc(S(=O)(=O)NN(C)c2ncc(C(F)(F)F)cc2Cl)cc1	15	40*	5	3	7	15
Cc1cc(SCC(=O)NN)c2cc(Br)ccc2n1	-12	-25	2	14	-49	.
O=C(C1CCCN(S(=O)(=O)c2cccc3nsnc23)C1)N1CCc2ccccc21 (stereo not given)	9	41*	-15	-7	30	37*

Compound activity deposited in PubChem by several laboratories.
